Screening data from PubChem BioAssay.
The list is not random: actives were taken first. Their share in the collection is about 6.9%.
IL1B secr inh – blocks inflammasome-driven IL-1 beta release. THP-1 LPS/ATP IL-1B secretion, AlphaLISA, 16 h; active compounds read low. activity change, % at 57.5 µM. 4.7% of 360,000 active. AID 743279; in the data active = activity change below about -50%; inconclusive = mostly about -30% to -49%; note: % is set by controls: 0 for no effect and ±100 for the full control effect
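Secreted IL-1B measured by AlphaLISA bead assay after 16 h compound exposure of THP-1 cells; compounds (final up to 57.5 uM) added 1 h before LPS (250 ng/mL) and ATP (1.25 mM) stimulation; lower signal means less secretion.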
Vif-A3F inh – Vif-A3F binding inhibition. Potency, µM (titrated, usually from 46.1 µM), for inactives: at the highest dose activity, negative = active. AID 602313. 0.2% of 390,000 active. HeLa A3F-eYFP + Vif (tagged APOBEC3F with the HIV-1 protein that degrades it), YFP fluorescence increase; note: potency is the fitted concentration of half-maximal effect; % of control where 0% means no effect; nearly all actives have a fitted effect of over 65% in size
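Fluorescence increase (Ex 488/Em 500-530) after overnight compound treatment at 37 deg C flags inhibition of Vif-driven A3F-eYFP loss in stable HeLa A3F-eYFP/Vif cells seeded overnight beforehand.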
Giardia killer – Giardia lamblia killing; 0.15% of 340,000 active; activity change, % at 7.66 µM, hits read low; Giardia lamblia trophozoite viability; in the data active = activity change below about -80%; inconclusive = between about -30% and that limit;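 note: parasites exposed to compound for two days anaerobically before the ATP read; % is set by controls: 0 for no effect and ±100 for the full control effect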
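Anaerobic 48 hrs incubation at 37 deg C of 100 trophozoites/well with test compounds; ATPLite 1-Step luminescence, 15-30 min RT, reports cellular ATP as viability.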
SW480 rereplic – DNA re-replication induction in SW480 cells; 1.8% of 340,000 active; SW480 DNA re-replication, Hoechst DNA content imaging, 48 h; Potency, µM (highest dose often 46.1 µM), inactives show top-dose re-replication activation, most hits filed as activators; note: potency is the fitted concentration of half-maximal effect; % of control where 0% means no effect; nearly all actives have a fitted effect of over 55% in size
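250 cells/well; 23 nL cpd via pin tool; 48 hr, 37 C, 5% CO2; Hoechst 40 min; imager read of total nuclear intensity, ex 405/em 500-530 nm.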
Vif-A3G inh – blocks the Vif interaction with human APOBEC3G. Q9HC16. HeLa A3G-eYFP + Vif (tagged APOBEC3G with the HIV-1 protein that degrades it), YFP fluorescence, overnight. Potency, µM (series often up to 46.1 µM), without a hit: top-dose activity, negative = active, most hits filed as inhibitors. 0.076% of 410,000 active; note: potency is the fitted concentration of half-maximal effect; % is set by controls: 0 for no effect and ±100 for the full control effect; nearly all actives have a fitted effect of over 60% in size
Target sequence (Q9HC16 whole entry, looked up): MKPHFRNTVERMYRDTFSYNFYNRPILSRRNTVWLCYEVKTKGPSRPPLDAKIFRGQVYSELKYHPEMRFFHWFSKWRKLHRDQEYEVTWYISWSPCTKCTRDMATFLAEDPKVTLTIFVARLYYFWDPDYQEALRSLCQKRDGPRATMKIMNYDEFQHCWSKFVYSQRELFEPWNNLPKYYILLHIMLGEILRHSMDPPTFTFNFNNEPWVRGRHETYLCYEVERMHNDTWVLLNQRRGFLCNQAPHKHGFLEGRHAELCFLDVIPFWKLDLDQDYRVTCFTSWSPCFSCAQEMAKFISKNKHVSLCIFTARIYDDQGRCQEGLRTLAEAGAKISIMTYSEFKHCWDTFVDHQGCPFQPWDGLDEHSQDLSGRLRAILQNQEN
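Read-out is eYFP fluorescence (Ex 488/Em 500-530) from Vif-expressing HeLa A3G-eYFP cells; more signal means A3G escaped Vif-mediated degradation. Cells plated overnight, compound pinned in, incubated overnight at 37 deg C.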
MCF10A rereplic – DNA re-replication induction in MCF 10a cells | 2.9% of 350,000 active | Potency, µM (doses to about 46.1 µM), for the others: at the highest dose activity, positive = re-replication, actives largely listed as activators | MCF 10A DNA re-replication, Hoechst nuclear intensity, 48 h; note: potency is the fitted concentration of half-maximal effect; % of control where 0% means no effect; nearly all actives have a fitted effect of over 50% in size
The depositor's hits bear a star; ? = inconclusive; . = no result given. Unless noted, calls come from the whole dose curve; as a rule, active = well fitted curve in the direction sought with a large enough effect; inconclusive = small, poorly fitted or top-dose-only effect, or another doubt; inactive = no such curve, though single readings can be large; an effect the other way counts as inactive or inconclusive.

SMILES	IL1B secr inh	Vif-A3F inh	Giardia killer	SW480 rereplic	Vif-A3G inh	MCF10A rereplic
CCOc1ccccc1Nc1nnc(SCC(=O)N(C)C2CCS(=O)(=O)C2)s1 (configuration not stated)	-61*	-3%	-13	-4%	-5%	1%
COc1ccc(NS(=O)(=O)c2c(F)cccc2F)cc1S(=O)(=O)N1CCOCC1	-5	4%	-26	0%	-3%	1%
CCCCCN(C(=O)CCC(=O)OCC(=O)c1c(C)cc(C)cc1C)c1c(N)n(CCCC)c(=O)[nH]c1=O	-77*	0%	29	-49%	-7%	-14%
COc1ccc2c(C)cc(N3CCCCCC3)nc2c1	-67*	-14%	9	?	1%	?
CN(CC(=O)Nc1ccc(Cl)cc1)CC(=O)Nc1ccc(F)c(F)c1F	-60*	-12%	-13	0%	-2%	-1%
O=C(NC(=S)Nc1nc2ccccc2s1)c1ccco1	40	?	?	-7%	0%	-9%
CC1CCCCN1CCCNC(=O)c1ccc2c(c1)sc1nc(-c3ccc(F)cc3)cn12 (configuration not stated)	.	-2%	.	.	-20%	.
O=C(N/N=C/c1c[nH]c2ccccc12)c1sc2ccccc2c1Cl	-28	-24%	3	1%	-4%	13%
CCOC(=O)c1cc(-c2ccc3c(c2)OCCO3)nc2c1c(C)nn2CCC#N	0	-5%	42	?	-1%	12µM*
COC(=O)c1ccc(NC(=O)c2nn(C)c3c2CS(=O)(=O)c2ccccc2-3)cc1	.	-14%	.	.	-3%	.
CCOC(=O)c1ccccc1NC(=O)c1nn(-c2ccc(C)cc2)c(=O)n(C)c1=O	.	-4%	.	.	1%	.
COc1cc2[nH]c(=O)n(CCC(=O)N3CCc4ccccc4C3)c(=O)c2cc1OC	-6	3%	11	3%	-4%	9%
O=c1[nH]c(/C=C2\C=Nc3ccccc32)c(O)n1Cc1ccccc1F	-97*	-11%	3	0%	-7%	2%
C=C1NN(CC2CC2)C(=O)N1c1ccc(OCc2ccccc2)cc1	.	.	.	.	4%	.
COc1cc(CNCCc2c[nH]c3ccccc23)ccc1OCc1ccccc1F	-57*	0%	-9	-2%	-14%	?
CC1CCCCC1NC(=O)NC(=O)COC(=O)c1nccnc1N (configuration not stated)	19	2%	10	-3%	2%	-1%
CN(Cc1ccc(Cl)c(Cl)c1)C(=O)c1ccccc1SCC(=O)N1CCCC1	-72*	6%	-9	1%	-6%	-16%
CCOc1ccc(S(=O)(=O)N2c3ccccc3CC2C)cc1 (configuration not stated)	36	-19%	-14	1.6µM*	?	?
COc1cc(/C=C/C(=O)c2ccc3c(c2)OCCO3)cc(OC)c1OC	-94*	-4%	?	?	?	?
Cc1ccc(C(=O)N2CCN(c3ccc(C(F)(F)F)cn3)CC2)cc1	0	.	5	-6%	2%	1%
CC1CCN(C(=O)Cn2cc(SCc3cccc(F)c3)c3ccccc32)CC1	.	0%	.	.	-4%	.
N#CC1=C(SCC(=O)c2ccc(Cl)cc2)NC2=C(C(=O)CCC2)C1c1ccco1 (configuration not stated)	-88*	-11%	-1	?	-10%	11µM*
Nc1ncc(S(=O)(=O)N2CCN(c3ccccc3)CC2)cn1	.	11%	.	.	5%	.
COc1ccc(CNC(=O)CCc2nc3cccnc3n2Cc2ccccc2)cc1	.	-3%	.	.	-2%	.
C=CCC[C@@H](Cc1ccc(F)cc1)C(=O)OC[C@@H](NC(=O)[C@@H](CC=C)CC(=O)N(CCO)Cc1ccccc1)c1ccccc1	-67*	1%	-4	25%	-2%	?
SMILES	IL1B secr inh	Vif-A3F inh	Giardia killer	SW480 rereplic	Vif-A3G inh	MCF10A rereplic
COC(=O)c1c(NC(=O)Cc2cccs2)sc2c1CCC(C)C2 (configuration not stated)	-83*	-3%	-9	-3%	1%	-5%
CCCn1ncc2c(Nc3ccc(C)c(C)c3)ncnc21	-64*	-2%	0	-8%	-6%	6%
Cc1ccc(NC(=O)[C@@H](C)NC(=O)[C@@H]2Cc3ccccc3CN2)cc1	-14	0%	-20	1%	1%	-3%
NNC(=S)NC1CCS(=O)(=O)C1 (configuration not stated)	-13	6%	12	-2%	2%	11%
COc1cccc(-c2cc(C(F)(F)F)c(C#N)c(=O)[nH]2)c1	36	2%	7	2%	-1%	18µM*
COC(=O)c1sccc1NC(=O)c1c(F)c(F)c(F)c(F)c1F	-102*	3%	6	-31%	-8%	?
CC/C=C/[C@@H](c1ccccc1)[C@H](C)C(O)CC(=O)SC(C)(C)C (some centres not stated)	.	.	0	.	-3%	.
CCc1cccc(NS(=O)(=O)c2cc(-c3cnc(C)o3)ccc2OC)c1	.	2%	.	.	-1%	.
CCOC(=O)c1c(-c2ccccc2)csc1NC(=O)c1ccc(S(=O)(=O)N2CCOCC2)cc1	0	-12%	-11	?	-5%	12µM*
COc1cc(OC)c(NC(=O)C(C)n2nc(-c3ccc(C)cc3)c3c(c2=O)CCCC3)cc1Cl (configuration not stated)	.	7%	.	.	3%	.
COc1ccccc1N1CCN(S(=O)(=O)CCNC(=O)C(c2ccccc2)c2ccccc2)CC1	.	3%	.	.	4%	.
Cc1cc(Cl)ccc1OC(C)C(=O)Nc1ccc([N+](=O)[O-])cn1 (configuration not stated)	-69*	2%	-4	-6%	-2%	?
COc1cccc(OCCCn2cc(/C=C3/C(=N)N4C=C(C)SC4=NC3=O)c3ccccc32)c1	8	0%	1	7%	-3%	8.2µM*
Cc1ccn2c(=O)c(NC(=O)c3cccs3)c(C)nc2c1	1	?	7	23µM*	1%	-1%
CCSc1nc(C2CC2)cc(-c2cccs2)c1C#N	14	-28%	3	?	-15%	?
Cc1nc2nc(SCC(=O)NCc3ccccc3)nn2c(C)c1Cc1ccccc1Cl	.	-4%	.	.	?	.
O=C(CN1c2ccc(Br)cc2-c2ccccc2S1(=O)=O)N1CCCCC1	.	-7%	.	.	1%	.
COc1cccc2oc(-c3ccco3)cc(=O)c12	-101*	?	8	-2%	3%	?
COc1ccc(-n2ccn(CC(=O)NCCc3ccccc3)c(=O)c2=O)cc1OC	.	2%	.	.	2%	.
Cc1cc(NC(=O)c2c(F)cccc2F)n(-c2nc3ccccc3[nH]2)n1	?	-2%	-3	8.2µM*	2%	12µM*
CCCCCCCCCS(=O)(=O)N/N=C/c1cccc([N+](=O)[O-])c1	8	-5%	2	0%	-5%	15µM*
S=C1SCN(Cc2ccco2)CN1Cc1ccco1	-95*	-2%	-2	13µM*	?	?
O=C(N/N=C/c1ccccc1Br)c1cccc(S(=O)(=O)N2CCOCC2)c1	27	0%	-13	6%	-1%	10%
